Experiment [1] deals with T1, Muscle, skeletal receptor tyrosine-protein kinase (Homo sapiens) (UniProt O15146).
T1 sequence (whole entry): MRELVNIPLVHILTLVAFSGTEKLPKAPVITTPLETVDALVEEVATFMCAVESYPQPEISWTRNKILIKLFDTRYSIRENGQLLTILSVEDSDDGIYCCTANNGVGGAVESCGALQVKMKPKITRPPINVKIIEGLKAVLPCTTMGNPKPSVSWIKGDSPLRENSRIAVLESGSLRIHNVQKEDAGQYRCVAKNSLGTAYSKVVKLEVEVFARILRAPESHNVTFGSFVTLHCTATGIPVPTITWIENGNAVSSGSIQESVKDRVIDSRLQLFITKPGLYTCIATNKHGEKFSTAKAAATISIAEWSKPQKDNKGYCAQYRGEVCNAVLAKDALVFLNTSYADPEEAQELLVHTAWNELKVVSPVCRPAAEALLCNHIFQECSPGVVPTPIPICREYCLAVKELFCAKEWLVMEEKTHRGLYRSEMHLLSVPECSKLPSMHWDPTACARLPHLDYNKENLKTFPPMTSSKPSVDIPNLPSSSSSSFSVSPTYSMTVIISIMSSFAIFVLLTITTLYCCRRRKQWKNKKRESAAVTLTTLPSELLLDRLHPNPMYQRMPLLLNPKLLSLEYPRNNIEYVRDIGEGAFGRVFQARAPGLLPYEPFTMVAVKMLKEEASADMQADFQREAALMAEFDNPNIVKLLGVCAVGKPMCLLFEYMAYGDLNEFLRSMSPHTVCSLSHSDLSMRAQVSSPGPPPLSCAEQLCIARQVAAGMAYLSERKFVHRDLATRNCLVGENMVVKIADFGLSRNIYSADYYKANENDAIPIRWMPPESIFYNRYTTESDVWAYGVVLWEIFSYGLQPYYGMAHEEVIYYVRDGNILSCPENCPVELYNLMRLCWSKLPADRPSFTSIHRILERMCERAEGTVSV
The settings on record: at 1 µM.

The target in experiment [2] is T1, Muscle, skeletal receptor tyrosine-protein kinase (Homo sapiens). The settings on record: at 10 µM.
Experiment [3] concerns the target T2, Serine/threonine-protein kinase Nek11 (Homo sapiens) (UniProt Q8NG66).
T2 sequence (whole entry): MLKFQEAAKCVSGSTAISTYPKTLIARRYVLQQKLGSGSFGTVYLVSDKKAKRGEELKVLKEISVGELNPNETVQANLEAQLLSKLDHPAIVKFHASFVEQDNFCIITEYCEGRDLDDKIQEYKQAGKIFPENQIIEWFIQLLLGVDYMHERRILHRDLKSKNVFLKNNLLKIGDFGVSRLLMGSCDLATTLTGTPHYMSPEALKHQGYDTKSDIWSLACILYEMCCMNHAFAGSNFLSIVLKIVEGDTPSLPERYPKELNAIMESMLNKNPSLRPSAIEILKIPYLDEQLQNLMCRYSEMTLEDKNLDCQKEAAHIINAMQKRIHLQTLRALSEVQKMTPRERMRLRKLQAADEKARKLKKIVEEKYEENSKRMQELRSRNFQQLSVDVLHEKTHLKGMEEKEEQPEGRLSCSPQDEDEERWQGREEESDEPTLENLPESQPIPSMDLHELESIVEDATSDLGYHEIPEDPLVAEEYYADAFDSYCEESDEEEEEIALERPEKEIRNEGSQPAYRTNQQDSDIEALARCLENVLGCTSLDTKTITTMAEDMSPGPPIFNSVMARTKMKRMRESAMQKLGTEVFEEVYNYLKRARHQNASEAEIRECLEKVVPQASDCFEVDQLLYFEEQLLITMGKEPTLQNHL
The settings on record: at 1 µM.

Experiment [4] deals with T2, Serine/threonine-protein kinase Nek11 (Homo sapiens). The settings on record: at 10 µM.
Experiment [5] addresses T3, Serine/threonine-protein kinase Nek2 (Homo sapiens) (UniProt P51955).
T3 sequence (whole entry): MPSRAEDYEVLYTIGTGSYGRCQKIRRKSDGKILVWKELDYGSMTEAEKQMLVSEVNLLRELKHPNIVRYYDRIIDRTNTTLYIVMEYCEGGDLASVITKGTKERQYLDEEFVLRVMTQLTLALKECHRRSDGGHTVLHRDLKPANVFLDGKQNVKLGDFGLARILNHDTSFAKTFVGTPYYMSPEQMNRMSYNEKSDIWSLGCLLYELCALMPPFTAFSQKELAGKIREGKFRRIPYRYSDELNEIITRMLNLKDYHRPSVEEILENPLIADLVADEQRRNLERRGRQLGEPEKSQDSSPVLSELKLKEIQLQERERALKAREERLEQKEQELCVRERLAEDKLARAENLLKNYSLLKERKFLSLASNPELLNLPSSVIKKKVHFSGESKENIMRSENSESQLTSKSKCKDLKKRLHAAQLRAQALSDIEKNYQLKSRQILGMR
The settings on record: at 1 µM.

Experiment [6] addresses T3, Serine/threonine-protein kinase Nek2 (Homo sapiens). The settings on record: at 10 µM.
Experiment [7] deals with T4, Serine/threonine-protein kinase Nek3 (Homo sapiens) (UniProt P51956).
T4 sequence (whole entry): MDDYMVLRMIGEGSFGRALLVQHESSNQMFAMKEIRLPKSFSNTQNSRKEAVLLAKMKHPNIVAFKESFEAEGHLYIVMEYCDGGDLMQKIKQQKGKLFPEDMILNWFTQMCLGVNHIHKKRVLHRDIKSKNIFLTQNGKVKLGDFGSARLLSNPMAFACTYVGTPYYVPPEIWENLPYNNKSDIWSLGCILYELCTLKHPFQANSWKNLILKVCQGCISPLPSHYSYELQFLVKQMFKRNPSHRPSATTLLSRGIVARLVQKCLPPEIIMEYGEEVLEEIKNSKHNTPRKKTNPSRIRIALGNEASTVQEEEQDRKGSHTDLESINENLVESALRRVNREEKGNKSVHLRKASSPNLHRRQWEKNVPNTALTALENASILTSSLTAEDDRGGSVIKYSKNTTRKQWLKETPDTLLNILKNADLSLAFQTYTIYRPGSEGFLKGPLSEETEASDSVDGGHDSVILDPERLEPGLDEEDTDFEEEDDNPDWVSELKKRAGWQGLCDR
The settings on record: at 1 µM.

Experiment [8] has as its target T4, Serine/threonine-protein kinase Nek3 (Homo sapiens). The settings on record: at 10 µM.
Experiment [9] addresses Serine/threonine-protein kinase tousled-like 2 (Homo sapiens) (UniProt Q86UE8). The settings on record: at 1 µM.
Experiment [10] has the same target. The settings on record: at 10 µM.

Serine/threonine-protein kinase tousled-like 2 (Homo sapiens), sequence (Q86UE8 whole entry, looked up): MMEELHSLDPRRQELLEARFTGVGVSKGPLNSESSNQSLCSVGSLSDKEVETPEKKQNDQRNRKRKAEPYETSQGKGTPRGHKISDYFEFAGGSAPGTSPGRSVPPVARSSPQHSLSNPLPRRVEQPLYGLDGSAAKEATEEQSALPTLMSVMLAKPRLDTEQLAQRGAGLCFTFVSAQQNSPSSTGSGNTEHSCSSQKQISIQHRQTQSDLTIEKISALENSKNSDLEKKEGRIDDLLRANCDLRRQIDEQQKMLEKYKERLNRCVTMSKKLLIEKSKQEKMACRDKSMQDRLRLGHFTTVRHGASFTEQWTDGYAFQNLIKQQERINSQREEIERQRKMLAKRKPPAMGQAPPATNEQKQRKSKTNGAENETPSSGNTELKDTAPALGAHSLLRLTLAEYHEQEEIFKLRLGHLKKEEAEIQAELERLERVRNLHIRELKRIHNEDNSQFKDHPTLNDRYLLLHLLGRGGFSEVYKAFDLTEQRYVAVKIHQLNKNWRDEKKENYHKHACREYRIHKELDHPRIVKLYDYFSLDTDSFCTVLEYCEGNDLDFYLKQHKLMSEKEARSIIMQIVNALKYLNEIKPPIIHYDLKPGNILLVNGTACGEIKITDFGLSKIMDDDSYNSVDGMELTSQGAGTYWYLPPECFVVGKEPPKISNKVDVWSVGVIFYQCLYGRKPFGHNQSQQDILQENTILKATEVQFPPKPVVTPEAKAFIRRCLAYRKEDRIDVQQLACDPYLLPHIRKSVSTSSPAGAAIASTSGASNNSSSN

In the case of `O=C1Cc2c([nH]c3ccc([N+](=O)[O-])cc23)-c2ccccc2N1`, the residual activity was found to be 70% in [1], 72% in experiment [2], 74% in experiment [3] and 79% in [4].
`O=C(NC(NC(=S)Nc1ccc(F)c([N+](=O)[O-])c1)C(Cl)(Cl)Cl)C(c1ccccc1)c1ccccc1` (configuration not stated): the residual activity in experiment [1] worked out at 85%; in experiment [2], 98%; in experiment [3], 86%; in experiment [4], 49%; in experiment [5] it was 90%; in experiment [6], 88%. Further, the residual activity in experiment [7] was 94%; in experiment [8] it was 89%; in [9] it was 99%; in experiment [10], 94%.
On to `Cn1sc(=O)n(Cc2ccccc2)c1=O`, for which the residual activity in experiment [1] is 73%; in experiment [2], 86%; in [3], 43%; in [4], 62%; in experiment [5] it was 95%; in experiment [6], 87%. The residual activity in experiment [7] stood at 83%; in [8], 97%; in [9] it was 84%; in [10] it was 80%.
Consider `CC(C)c1nn(-c2c(Cl)cccc2Cl)c2nc(Cc3ccc(OCCO)cc3)[nH]c(=O)c12`, for which the residual activity is 96% in experiment [1]; 87% in [2]; 63% in experiment [3]; 70% in [4]; 90% in experiment [5]; 87% in [6]. Also, the residual activity in [7] worked out at 86%; in experiment [8], 89%; in experiment [9], 80%; in [10], 37%.
In the case of `NCCNc1ncc(C(N)=O)c(Nc2cccc(C(F)(F)F)c2)n1`, the residual activity in experiment [1] is 107%; in experiment [2], 75%; in [3], 71%; in experiment [4], 80%; in experiment [7] it was 106%; in experiment [8] it was 78%.
In the case of `O=C1NC(=O)C(c2cn(CCCn3ccnc3)c3ccccc23)=C1Nc1ccccc1`, the residual activity in experiment [1] came out at 77%; in experiment [2], 65%; in experiment [3], 59%; in [4] it was 44%; in [7] it was 110%; in [8] it was 104%. The residual activity in [9] is 44%; in [10] it was 7%.
As for `COc1cc2nccc(Oc3ccc(NC(=S)NC(=O)c4ccccc4C)cc3)c2cc1OC`, the residual activity in experiment [1] is 81%; in experiment [2] it was 56%; in experiment [3], 99%; in [4], 87%; in experiment [5], 78%; in experiment [6], 82%. Besides, the residual activity in [8] is 60%; in experiment [9] it was 101%; in experiment [10], 85%.
Turning to `O=C1C(Cl)=C(N2C(=O)CCC2=O)C(=O)c2ccccc21`, the residual activity in experiment [1] turned out to be 76%; in experiment [2], 84%; in experiment [3], 41%; in experiment [4], 33%; in [5], 93%; in [6], 89%. Besides, the residual activity in experiment [7] was 74%; in [8], 87%; in [9], 94%; in experiment [10], 95%.
In the case of `COc1ccc2c(c1)c(C1=C(c3c[nH]c4ccccc34)C(=O)NC1=O)cn2CCCN(C)C`, the residual activity in [1] turned out to be 96%; in experiment [2], 65%; in experiment [3] it was 50%; in [4], 48%; in experiment [5], 76%; in [9] it was 21%. In [10], the residual activity was 2%.
For `CCN1/C(=C/C(C)=O)Sc2ccc(OC)cc21`, the residual activity in experiment [1] is 82%; in experiment [2], 75%; in [3] it was 49%; in experiment [4], 60%.
Consider `O=c1cc(N2CCNCC2)oc2c(-c3ccccc3)cccc12`, for which the residual activity is 92% in experiment [1]; 78% in [2]; 104% in experiment [3]; 105% in experiment [4]; 84% in experiment [5]; 92% in [6]. The residual activity in [7] worked out at 101%; in experiment [8], 76%; in experiment [10] it was 91%.

Broadly, the residual activity is the signal under treatment as a percentage of the control signal.

(Values after ChEMBL document CHEMBL2218924, “A broad activity screen in support of a chemogenomic map for kinase signalling research and drug discovery” (Biochem J, 2013).)
